Data published in PubChem BioAssay AID652104 (National Center for Advancing Translational Sciences (NCATS), 2013).
Out of some 410,000 compounds screened, about 7,200 (1.8%) were called active. Roughly 7% stayed inconclusive and do not appear here. The call rests on the fitted dose curve; in most records, active means well fitted activation curve with a large enough effect; inconclusive means small, poorly fitted or top-dose-only effect, or another doubt; inactive means no such curve, though single readings can be large or run the other way. The entries come from a sample that favours actives as a whole.

Assay: qHTS of TDP-43 Inhibitors; further: nearly all actives have a fitted effect of over 50% in size; on Growth rescue (activation): % of control where 0% means no effect
Settings: TDP-43 expressing yeast growth rescue, BacTiter-Glo, 24 h; series mostly up to 46.1 µM
Summary of the method: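 Luminescence from BacTiter-Glo reports growth of TDP-43-expressing yeast after 24 hr at 30 deg C with compound. Cells were raffinose-pregrown to mid-log, then seeded in galactose medium at OD600=0.02.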
Potency means the concentration at half of the fitted maximal effect.

Potency, inactive:
Cc1nnc(SCC(=O)NCCOc2ccc(Cl)cc2)n1-c1ccccc1
CCOCc1nnc(NC(=O)CCC2CCCCC2)s1
COc1ccc2c(c1)CCc1c(C(=O)Nc3cc(C)ccc3O)noc1-2
Cc1ccc2oc3c(c(=O)c2c1)C(c1ccc(O)cc1)N(Cc1ccc2c(c1)OCO2)C3=O (centres undefined)
O=C(COc1ccc(Cl)cc1)Nc1ccc(-c2nc3cc(Cl)ccc3o2)c(O)c1
O=C(CSc1ccc(C(F)(F)F)cc1[N+](=O)[O-])NCCOc1ccccc1
CC(C)(C)OC(=O)N1CCC(c2c(C(=O)N3CCN(c4cccc(Cl)c4)CC3)cnn2-c2cccc(Cl)c2)CC1
O=C(NCC(c1ccc(Cl)cc1)N1CCOCC1)c1ccccc1F (centres undefined)
COc1c(Cl)cc(Cl)cc1C(=O)Nc1cccc2cccnc12
CCOC(=O)c1scc(-c2ccc(C)cc2)c1S(=O)(=O)Nc1cc(C)ccc1C
CC(C)(C)c1ccc(C(=O)NCC(c2ccc(Cl)cc2)N2CCOCC2)cc1 (centres undefined)
CCc1ccc(CN(Cc2ccco2)C(=O)COc2ccc(Cl)c(C)c2)cc1
Cc1nc(N)sc1-c1ccccc1
Cc1cc(C)cc(OC(C)C(=O)Nc2nc3c(s2)CCCC3)c1 (centres undefined)
COc1cccc(CNC(=O)c2ccc3c(c2)N(Cc2ccc(C(F)(F)F)cc2)C(=O)c2ccccc2S3)c1OC
CCc1ccc(Nc2nn3c(=O)c4cc5c(cc4nc3s2)OCO5)cc1
CCS(=O)(=O)c1ncc(N(Cc2ccc(F)cc2)Cc2ccco2)c(C(=O)Nc2cc(C)ccc2C)n1
O=C(CN1C(=O)COc2ccc(S(=O)(=O)N3CCCCCC3)cc21)N1CCN(c2cccc(C(F)(F)F)c2)CC1
O=C(Nc1cccc2cccnc12)c1cccc2c(Br)cccc12
CCOc1ccc(S(=O)(=O)N2CCN(C(=S)NCC3CCCO3)CC2)cc1 (centres undefined)
O=C(COc1ccc(Cl)cc1)N(Cc1ccco1)Cc1ccco1
Cc1nn(C)c2c1c(C(F)(F)F)cc(=O)n2C(C)C(=O)NCc1ccc(Cl)cc1 (centres undefined)
CCOc1cc(/C=N/n2cnnc2)c(Br)cc1O
COc1ccc(C)cc1S(=O)(=O)Nc1cccc(Cl)c1Cl
CCc1ccccc1NC(=O)/C(=C/c1ccccc1)c1ccccc1
CC1(C(=O)NS(=O)(=O)c2ccccc2)CCN1C(=O)c1ccccc1 (centres undefined)
O=C(CSc1oc(-c2ccc(F)cc2)nc1S(=O)(=O)c1ccc(Br)cc1)NC1CCCCC1
COc1ccc(NC(=O)CN(C)C(=O)c2ccc(NC3CC3)c([N+](=O)[O-])c2)cc1
CCCSc1ncc(Cl)c(C(=O)Nc2sc3c(c2C(=O)NCCOC)CCCC3)n1
COc1ccc(Cl)cc1-c1cc(C(=O)Nc2cc(OC)c(OC)c(OC)c2)[nH]n1
COC(=O)c1ccc2nc(-c3ccc(C)cc3)c(Cc3ccc(OC)cc3C)n2c1
Cc1ccc(-c2nnc(SCc3ccccc3C)o2)cc1
Cc1ccccc1N(C(=O)CNC(=O)c1cccs1)C(C(=O)NC1CCCC1)c1ccncc1 (centres undefined)
Cc1cc2ncn(CCCCOc3ccccc3)c2cc1C
CC(C)(C)NC(=O)NC(=O)COC(=O)Cc1c(F)cccc1Cl
CC(C)c1ccc(NC(=O)c2ccc(Cn3nc(N4CCN(c5ccccc5)CC4)ccc3=O)o2)cc1
COc1ccccc1CCNC(=O)c1cccn1-c1nnc(N2CCCCC2)s1
COc1cccc(-c2nnc(NC(=O)c3ccc(S(=O)(=O)N(CC(C)C)CC(C)C)cc3)o2)c1
Cc1ccc(C)n1-c1nnc(N2CCC(C(=O)NCc3ccccc3Cl)CC2)s1
Cc1ccccc1Cn1c(C)c(C(=O)NCc2cccc(C(F)(F)F)c2)sc1=O
O=S(=O)(c1ccc(Br)cc1)c1nnn2c1nc(N1CCOCC1)c1sccc12
CC(C)C1CC2=C(C(=O)OC(C)(C)O2)C(c2ccc(F)cc2)O1 (centres undefined)
Cc1nnc(NC(=O)CSc2nc3c([nH]c4ccccc43)c(=O)n2-c2cccc(Cl)c2)s1
O=C(c1ccc(CN2CCOCC2)cc1)N1CCN(c2ccccc2F)CC1
COc1ccc2c(c1)Cc1sc(NC(=O)c3ccccc3Br)nc1-2
COc1ccc2ncc3c(-c4ccc(C)c(C)c4)nn(CC(=O)NC4CCCC4)c3c2c1
COc1ccc(-n2c(SC)nc3sc4c(c3c2=O)CCN(C(C)=O)C4)cc1
Cc1ccc(C)c(Cn2c(C(=O)O)c(CNCc3cccs3)c3ccccc32)c1
CCCNC(=O)C1CCC(Cn2c(=O)c3sccc3n(Cc3ccccc3F)c2=O)CC1 (centres undefined)
CCc1cccc(CC)c1NC(=O)Cn1c(=O)c(-c2cc(C)ccc2NC(C)=O)nc2ccccc21
CC(C)(C)OC(=O)N1CCN(C(=O)c2[nH]c(C(F)(F)F)nc2-c2ccccc2)CC1
Cc1ccc(CNC(=O)CCc2c(C)nc3nc(CNC(=O)OC(C)(C)C)nn3c2C)cc1
COC(=O)c1ccc2nc(-c3ccc(F)cc3)c(Cc3ccc(C)cc3)n2c1
Cc1ccc(-c2nn(CCC(=O)Nc3ccc(Cl)c(Cl)c3)c(=O)c3ccccc23)cc1
CCOc1ccc(CNC(=O)c2cc(=O)[nH]c3ccc(S(=O)(=O)N4CCCCC4)cc23)cc1
Cc1cc(NC(=O)c2cc(-c3cccs3)on2)nn1Cc1ccc(Cl)cc1
Cc1c(CNC(C)c2ccccc2)c(C(=O)O)c(C)n1Cc1c(F)cccc1Cl (centres undefined)
C/C(=N\N)c1c(-c2ccccc2)c2cc(Br)ccc2[nH]c1=O
Cc1nn2c(=O)cc(COC(=O)c3cccc(NC(=O)COc4ccccc4Cl)c3)nc2s1
CCOC(=O)c1cnc2c(C)cc(Cl)cc2c1NCCc1ccc(OC)c(OC)c1
O=C(CSc1nnc(-c2cccs2)n1Cc1ccccc1)N1CCc2ccccc2C1
Cc1ccc(CSc2nc3ccsc3c(=O)n2CCC(C)C)cc1
Cc1ccccc1NC(=O)CSC1=NCCN1
Cc1ccc(Nc2nc3ccccc3nc2-n2nc(C)cc2C)c(Cl)c1
COc1ccccc1CNc1nc2ccc(Cl)cc2n2cnnc12
O=C(Nc1ccc(OC(F)(F)F)cc1)C1CCCN(S(=O)(=O)c2ccc(Br)s2)C1 (centres undefined)
CCN(CC)CCNc1ncnc2c1cnn2-c1cc(Cl)ccc1C
CC(C)Cn1cnc2c(SCc3ccc(Cl)cc3)nc(N)nc21
Cc1cccc(NC(=O)Cn2nc(-c3ccc(Cl)cc3)c3ccccc3c2=O)c1
CO/N=C(\N)c1ccc([N+](=O)[O-])cc1
COc1ccc(CNC(=O)COCc2cc(-c3cccs3)on2)cc1OC
Cc1ccc(C)c(N2CCN(C(=O)C3CCC(CNS(=O)(=O)c4cccs4)CC3)CC2)c1 (centres undefined)
Cc1ccc(N2CCN(c3ccc([N+](=O)[O-])cn3)CC2)c(C)c1
COc1ccc(OCCn2cc(C(=O)C3CCCCC3)c3ccccc32)cc1
Cc1nc2nc(NCc3cccc(Br)c3)[nH]n2c(=O)c1Cc1ccccc1
COc1ccc(CNC(=O)C2CC(c3ccc(C(F)(F)F)cc3)=NO2)cc1 (centres undefined)
Cn1c(=O)c2sccc2n2c(CCC(=O)NCc3ccccc3Cl)nnc12

Potency, active:
N/C(=N\OC(=O)CCC1CCCCC1)c1ccccn1 8.91 µM
O=C1C(=O)N(CC2COc3ccccc3O2)c2ccccc21 (centres undefined) 28.2 µM
Cc1c(C(=O)N2CCCC2)oc2c1-c1nn(CC(=O)NCc3ccc(OC(C)C)cc3)cc1CC2 20 µM
O=C(/C=C/c1ccc(Cl)c([N+](=O)[O-])c1)c1cccnc1 3.16 µM
COc1ccc2c(c1)CCC/C2=N\OC(=O)c1ccccc1F 11.2 µM
Cc1nc2ccc(C(=O)N3CCN(c4ccccc4)CC3)cc2s1 14.1 µM
O=C1C=C(c2cccc(Br)c2)C[C@@H](c2ccc(F)cc2)C1 20 µM
COc1cc([N+](=O)[O-])ccc1NC(=O)COC(=O)CCOc1ccc(C)cc1 17.8 µM
CCN(C(=O)Cc1c(C(=O)O)n(CC)c2ccccc12)c1ccccc1C 25.1 µM
Cc1cccc(NC(=O)c2nc(S(=O)(=O)Cc3ccccc3)ncc2Cl)c1 7.08 µM
O=[N+]([O-])c1ccc2c(c1)Nc1nc3ccccc3nc1N2 22.4 µM
O=C1c2ccccc2S(=O)(=O)N1CC(O)Cn1c2ccccc2c2ccccc21 (centres undefined) 11.2 µM
Cc1nc(C)c(-c2csc(NCCc3ccccc3)n2)s1 15.8 µM
COc1ccc(-c2nc3ccc(Br)cn3c2Cc2ccc(C)cc2)cc1OC 15.8 µM
O=C(c1cccc2ccccc12)N1CCN(c2ccccc2F)CC1 12.6 µM
COC(=O)[C@]1(S(=O)(=O)c2ccccc2)C[C@@H]2ON=C(c3ccc(OC)cc3)[C@@H]2C1 17.8 µM
Cc1cc(-c2n[nH]c(=S)n2/N=C/C(Br)=C/c2ccccc2)n[nH]1 35.5 µM
COc1ccccc1N1CCN(c2ncnc3onc(-c4ccc(F)cc4)c23)CC1 15.8 µM
COc1ccc(CCNc2cc(C)nc3c(-c4ccc(Cl)cc4)c(C)nn23)cc1OC 20 µM
Cc1cc(Cl)ccc1OCc1nc(-c2ccncc2)no1 20 µM

Growth rescue (activation), inactive:
COc1ccc(C2CC(=O)Nc3c2c(=O)nc2c(C)cccn32)cc1OC (centres undefined) 25.6% [at 9.22 µM]
Cc1oc2cc([N+](=O)[O-])c(O)c([N+](=O)[O-])c2c1C(=O)c1ccc(Br)cc1 -43.2% [at 9.22 µM]
